Laboratory results published in PubChem BioAssay (EPA / NIEHS).
Calls of active or inactive are those of the source. Rule for the calls: active = hit-call score of the fitted dose curve at least 0.9, where 1 is the maximum; inactive = score below 0.9.

Key:
[1] = ATG_E_Box_CIS: Attagene CIS-FACTORIAL HepG2 Assay for human Enhancer Box (E-box) (AID 2282936); details: HepG2 E-box cis-reporter transcription, actives raise or lower the signal
How it was run: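 Multiplexed CIS reporter system in transiently transfected HepG2 cells measures native transcription factor activity. Reporter RNA after 24 h exposure is profiled by RT-PCR-capillary electrophoresis.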

[2] = ATG_M_61_CIS: Attagene CIS-FACTORIAL HepG2 Assay for M61 Transcription Factor (Internal Marker) (AID 2282937); details: HepG2 Attagene CIS-FACTORIAL M61 internal marker reporter; actives raise or lower the signal
How it was run: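 Endogenous transcription factor activity in HepG2 is read through transiently transfected cis-element reporter units. After 24 h dosing, RNA undergoes reverse transcription, PCR and primer extension with 6-FAM before capillary electrophoresis; DMSO-referenced bidirectional fit.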

[3] = ATG_EGR_CIS: Attagene CIS-FACTORIAL HepG2 Assay for human Early Growth Response 1 (EGR1) (AID 2282938); details: HepG2 Attagene CIS-FACTORIAL EGR reporter mRNA; actives raise or lower the signal
How it was run: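 Activity is taken as induction or loss of reporter mRNA versus DMSO, fitted bidirectionally. Transcripts from cis-regulated reporter units in transiently transfected HepG2 were measured after 24 h by RT-PCR with capillary electrophoresis.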

[4] = ATG_M_19_CIS: Attagene CIS-FACTORIAL HepG2 Assay for M19 Transcription Factor (Internal Marker) (AID 2282939); details: HepG2 Attagene CIS-FACTORIAL M19 internal marker reporter; actives raise or lower the signal
How it was run: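 Transfect HepG2 with MRTU reporter library → dose chemical, 24 h → isolate total RNA, reverse-transcribe with oligo(dT) → PCR, 6-FAM label, HpaI cut (2 h, 37 C) → capillary electrophoresis. Bidirectional fit vs DMSO.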

[5] = ATG_ERE_CIS: Attagene CIS-FACTORIAL HepG2 Assay for Estrogen Response Element (ERE) (AID 2282940); details: HepG2 ERE cis-reporter, Attagene RNA transcript; actives raise or lower the signal
How it was run: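 Transient MRTU transfection of human HepG2; cis-element promoters; 24 h dosing; total RNA → RT (oligo dT) → PCR → 6-FAM primer extension → HpaI digest → CE fluorescence. Bidirectional fit, DMSO baseline.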

[6] = ATG_Ets_CIS: Attagene CIS-FACTORIAL HepG2 Assay for human Erythroblast Transformation Specific (ETS) (AID 2282941); details: HepG2 ETS cis-reporter transcription, actives raise or lower the signal
How it was run: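 Human HepG2 hepatoma cells were transiently transfected with promoter-driven reporter constructs and treated for 24 hours. Reporter transcripts were quantified by RT-PCR with fluorescent primer extension; bidirectional curve fitting used DMSO as reference.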

[7] = ATG_FoxO_CIS: Attagene CIS-FACTORIAL HepG2 Assay for human Forkhead box O (FoxO) (AID 2282943); details: HepG2 Attagene cis-reporter, FoxO element, mRNA; actives raise or lower the signal
How it was run: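 24 h chemical exposure, HepG2 with transient cis-MRTU transfection. RNA extraction, oligo(dT) RT, reporter-specific PCR, primer-extension labelling, HpaI digestion, CE fragment analysis; bidirectional fit, DMSO baseline.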

[8] = ATG_GATA_CIS: Attagene CIS-FACTORIAL HepG2 Assay for human GATA Binding Protein (AID 2282944); details: HepG2 GATA cis-element reporter, Attagene multiplex mRNA; actives raise or lower the signal
How it was run: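 Transient MRTU transfection, HepG2, 24 h compound exposure. Total RNA → oligo(dT) RT → PCR → 6-FAM primer extension → HpaI cut → CE. Bidirectional fit vs DMSO.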

[9] = ATG_GLI_CIS: Attagene CIS-FACTORIAL HepG2 Assay for human Zinc Finger Protein GLI1 (AID 2282945); details: HepG2, Attagene cis-factorial reporter mRNA, GLI element; actives raise or lower the signal
How it was run: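 HepG2 cells transiently transfected with cis-promoter multiplexed reporter units report endogenous transcription factor activity. After 24 h chemical exposure, reporter mRNA was quantified by RT-PCR, 6-FAM labelling, HpaI digestion and capillary electrophoresis, with bidirectional fitting against DMSO.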

[10] = biological target: Hepatocyte nuclear factor 3-beta (Homo sapiens) (UniProt Q9Y261); test: ATG_FoxA2_CIS: Attagene CIS-FACTORIAL HepG2 Assay for human Forkhead box A2 (FOXA2) (AID 2282942); details: HepG2 cis-reporter transcription factor activity, 24 h; actives raise or lower the signal
How it was run: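 Reporter transcript induction is measured by fluorescence after capillary electrophoresis of RT-PCR products from HepG2 cells exposed 24 h. Cis-regulated reporter units report endogenous factor activity; curves fitted both directions against DMSO.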

Measured: AC50

Chain of Hepatocyte nuclear factor 3-beta (Homo sapiens) (Q9Y261 whole entry, looked up): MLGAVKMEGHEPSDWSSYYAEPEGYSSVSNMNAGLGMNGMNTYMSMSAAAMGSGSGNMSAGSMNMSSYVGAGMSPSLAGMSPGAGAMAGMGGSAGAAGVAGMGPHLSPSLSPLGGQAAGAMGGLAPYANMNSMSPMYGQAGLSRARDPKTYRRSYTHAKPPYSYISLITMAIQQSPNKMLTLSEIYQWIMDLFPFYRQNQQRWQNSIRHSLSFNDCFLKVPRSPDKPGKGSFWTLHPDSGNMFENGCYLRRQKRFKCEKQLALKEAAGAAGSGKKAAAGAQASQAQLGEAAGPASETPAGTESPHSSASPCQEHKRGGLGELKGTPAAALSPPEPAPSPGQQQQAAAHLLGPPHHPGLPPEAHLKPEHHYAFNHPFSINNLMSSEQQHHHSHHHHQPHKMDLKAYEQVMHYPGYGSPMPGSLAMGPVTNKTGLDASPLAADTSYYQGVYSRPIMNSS

CCCCCc1ccc(Cl)cc1
inactive: [1] | [2] | [3] | [4] | [5] | [6] | [7] | [8] | [9]

CCCCCCC1(C)CCC(=O)O1 (stereo not drawn)
inactive: [1] | [2] | [3] | [4] | [6] | [10] | [7] | [8] | [9]

COC=O
inactive: [1] | [2] | [3] | [4] | [6] | [10] | [7] | [8] | [9]

CC(C)c1ccc2c(c1)CC[C@H]1[C@](C)(CN)CCC[C@]21C
inactive: [1] | [2] | [4] | [6] | [10] | [7] | [9]
active: [3] 5.35 µM | [8] 5.79 µM

O=CN1CCCCC1
inactive: [1] | [2] | [3] | [4] | [6] | [10] | [7] | [8]

N#[N+]c1ccc2c(S(=O)(=O)[O-])cccc2c1O
inactive: [1] | [2] | [3] | [4] | [5] | [6] | [7] | [8] | [9]

CC1(C)O[C@@H]2C[C@H]3[C@@H]4C[C@H](F)C5=CC(=O)C=C[C@]5(C)[C@@]4(F)[C@@H](O)C[C@]3(C)[C@]2(C(=O)CO)O1
inactive: [1] | [2] | [3] | [4] | [6] | [10] | [7] | [8] | [9]

C=C[Si](OC(C)=O)(OC(C)=O)OC(C)=O
inactive: [1] | [2] | [3] | [4] | [5] | [6] | [7] | [8] | [9]

CCOc1nc(F)cc2nc(S(=O)(=O)Nc3c(Cl)cccc3C(=O)OC)nn12
inactive: [1] | [2] | [3] | [4] | [5] | [6] | [7] | [8] | [9]

C=CCOCC(O)CCl (stereo not drawn)
inactive: [1] | [2] | [3] | [4] | [6] | [10] | [7] | [9]

O=Nc1ccc(O)cc1
inactive: [1] | [2] | [3] | [4] | [6] | [7] | [8] | [9]
active: [5] 56.4 µM

CC(C)(C)C1CCCCC1=O (stereo not drawn)
inactive: [1] | [2] | [3] | [4] | [6] | [10] | [7] | [8] | [9]

O=C(O)c1cc(Cl)cc([N+](=O)[O-])c1Cl
inactive: [1] | [2] | [3] | [4] | [6] | [10] | [7] | [9]

CN(C)CCCN(C)C
inactive: [1] | [2] | [3] | [4] | [6] | [10] | [7] | [8] | [9]
